Compounds without any hit were thinned out: in the full panel of roughly 83,000, 20% have a hit.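 Single-dose data. Exposure time 48 hours. Values below 10 considered active.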 A number with no mark means an inactive call. Activity calls are given as the source filed them.
Test system: KM12 colon
Experiment: NCI-60 one-dose screen, 48 h (100 = growth as untreated, 0 = no growth, -100 = all killed)
Conditions: 10 µM unless noted

Q: Which growth does the source give for CS(=O)(=O)c1ccc(C(=O)N/N=C/c2ccccc2O)cc1 here?
A: Its growth is 34.1%.

Q: CCCCCCCCCCCCCC was tested. Which growth did it give?
A: Its growth is 115%.

Q: How did the growth turn out when C[Si](C)(C)C(c1ccccc1)c1ccccc1 was run?
A: Its growth is 107%.

Q: For C=CCN1C(=O)/C(=c2\sc3n(c2=O)C2C(NN=3)N(CC)C(=O)N2CC)c2ccccc21 (configuration not stated), which growth is on record?
A: Its growth is 20.1%.

Q: Which growth does the source give for CNC1=C([N+](=O)[O-])C(c2ccccc2O)C(C#N)=C(c2cccs2)O1 (configuration not stated) here?
A: Its growth is 99.8%.

Q: Which growth does the source give for NS(=O)(=O)c1ccc(CCn2c(SCC(=O)N/N=C/c3cccnc3)nc3ccccc3c2=O)cc1 here?
A: The growth was 81.8%.

Q: For O=[N+]([O-])c1ccc(Sc2nc(Cl)nc(NC3CCCC3)n2)cc1, which growth is on record?
A: The growth was -96.9% [100 µM] (active).

Q: COC(=O)OC1C(O[C@H]2C[C@H]3[C@@H]4CC=C5C[C@@H](O)CC[C@]5(C)[C@H]4CC[C@]3(C)[C@H]2[C@H](C)C(=O)CCC(C)C)OCC(O)C1OC1OCC(O)C(O)C1OC(=O)c1ccc(OC)cc1 (some centres not stated) was tested. Which growth did it give?
A: The growth was 39.2%.

Q: With CCCCCCCCCCCC1=NC(C)(C)CN1CC(C)O (configuration not stated) as the molecule, how does the growth read?
A: The growth was 34%.

Q: With O=C(C(=O)N1CCCC1)c1cn(CCCn2cc(C(=O)C(=O)N3CCCC3)c3cc(Br)ccc32)c2ccc(Br)cc12 as the molecule, how does the growth read?
A: Its growth is 86.2%.

Q: Which growth does the source give for Cc1c(C(N)=O)sc2ncn(CC(=O)NN=C3CCCCC3)c(=O)c12 here?
A: The growth was 115%.

Q: How did the growth turn out when Fc1ccc(-c2nc(-c3ccc(-c4nc5ccc(F)cc5[nH]4)cc3)no2)cc1 was run?
A: The growth was 60.5%.

Q: Which growth does the source give for Cc1cc2nc(CN)[nH]c2cc1C here?
A: The growth was 103%.

Q: N=C(N)c1ccc(-c2ccc(-c3cccs3)s2)cc1F was tested. Which growth did it give?
A: The growth was -76.8% (active).

Q: How did the growth turn out when Oc1c(C(Nc2cccc3ccccc23)c2ccccc2)ccc2cccnc12 (configuration not stated) was run?
A: Its growth is 36%.

Q: With CSc1ccc(/C=C2\C=C(CC(=O)NCc3ccc(C(=O)c4ccccc4)cc3)c3cc(F)ccc32)cc1 as the molecule, how does the growth read?
A: The growth was -61.4% (active).

Q: How did the growth turn out when CCN(CC)c1ccc(/C=N/N=C(N)N)cc1 was run?
A: The growth was 25.2%.

Q: Which growth does the source give for CC(=O)O[C@@H]1CC2C(C)(C)CCCC2(C)C2=C1C(=O)C(C(C)C)=CC2=O (some centres not stated) here?
A: Its growth is -48.7% (active).

Q: c1ccc(CCn2cccc2)nc1 was tested. Which growth did it give?
A: The growth was 103%.

Q: Which growth does the source give for c1ccc(-c2nnn(-c3ccccc3)n2)cc1 here?
A: Its growth is 107%.

Q: Which growth does the source give for Cc1csc(N/N=C/c2ccncc2)n1 here?
A: The growth was 106%.

Q: With COc1ccccc1CNCCCN1C(=O)c2ccc3c4c(ccc(c24)C1=O)C(=O)N(CCCCNCCCN)C3=O as the molecule, how does the growth read?
A: Its growth is 10.7%.
